Results from ChEMBL document CHEMBL1961873, “Compounds: GSK PKIS; Assays: Nanosyn kinase panel” (2012).

target: Tyrosine-protein kinase JAK1 (Homo sapiens) (UniProt P23458); conditions: at 1 µM;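 also: each value is a mean inhibition of JAK1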
Sequence (P23458 whole entry): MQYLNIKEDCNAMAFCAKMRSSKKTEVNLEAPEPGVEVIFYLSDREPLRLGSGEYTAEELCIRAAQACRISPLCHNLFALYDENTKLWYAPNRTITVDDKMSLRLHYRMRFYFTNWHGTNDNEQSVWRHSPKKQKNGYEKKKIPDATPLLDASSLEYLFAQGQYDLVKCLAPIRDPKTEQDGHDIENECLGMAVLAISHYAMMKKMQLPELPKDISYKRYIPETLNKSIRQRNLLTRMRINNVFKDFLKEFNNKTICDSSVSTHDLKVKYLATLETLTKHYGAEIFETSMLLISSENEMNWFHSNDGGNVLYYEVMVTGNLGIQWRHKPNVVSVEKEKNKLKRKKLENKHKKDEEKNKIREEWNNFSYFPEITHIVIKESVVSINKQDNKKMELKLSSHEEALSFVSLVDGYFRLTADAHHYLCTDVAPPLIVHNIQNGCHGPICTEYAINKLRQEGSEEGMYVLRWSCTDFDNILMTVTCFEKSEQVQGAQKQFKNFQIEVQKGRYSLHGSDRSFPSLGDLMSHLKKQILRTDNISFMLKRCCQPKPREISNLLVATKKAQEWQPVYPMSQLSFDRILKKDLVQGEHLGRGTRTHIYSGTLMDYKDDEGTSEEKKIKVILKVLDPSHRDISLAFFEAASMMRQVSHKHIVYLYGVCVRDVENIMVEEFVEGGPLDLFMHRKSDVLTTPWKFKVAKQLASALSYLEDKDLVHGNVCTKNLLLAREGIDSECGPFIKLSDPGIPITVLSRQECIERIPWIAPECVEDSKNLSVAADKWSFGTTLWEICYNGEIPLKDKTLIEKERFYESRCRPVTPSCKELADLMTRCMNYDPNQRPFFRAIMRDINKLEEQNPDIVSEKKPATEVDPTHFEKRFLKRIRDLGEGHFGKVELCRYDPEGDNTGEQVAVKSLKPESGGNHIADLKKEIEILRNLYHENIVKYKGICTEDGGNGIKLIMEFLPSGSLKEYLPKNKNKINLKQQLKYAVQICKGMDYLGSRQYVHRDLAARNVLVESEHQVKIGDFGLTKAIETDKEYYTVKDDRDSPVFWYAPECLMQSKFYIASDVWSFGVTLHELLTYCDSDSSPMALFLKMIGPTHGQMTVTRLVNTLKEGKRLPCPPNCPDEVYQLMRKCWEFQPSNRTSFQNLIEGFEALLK

Row | SMILES | inhibition [%]
1 | CCN(CC)Cc1ccc(Nc2nccc(-c3cnn4ncccc34)n2)cc1 | 4.83
2 | CCC(=O)Nc1ccc(C)c(-c2ccc(C(=O)NCC3CC3)cc2)c1 | 4.69
3 | COc1cc(C)c(N(C)C(=O)CN(C)C)cc1Nc1nc(Nc2cccc(F)c2C(N)=O)c2cc[nH]c2n1 | -5.28
4 | COc1ccc2cc(-c3c(-c4ccncc4)nc(-c4ccc(S(C)(=O)=O)cc4C)n3C)ccc2c1 | 11.1
5 | Cc1nnc(-c2ccc(C)c(-c3ccc(C(=O)NCc4ccc(Cl)cc4)cc3)c2)o1 | 16.9
6 | COc1cc(Nc2ncc(-c3ccccc3)o2)cc(OC)c1OC | -0.54
7 | NCc1ccc(-n2c(-c3nonc3N)nc3cnccc32)cc1 | 5.42
8 | COc1cc2ncn(-c3cc(OCCc4ccccc4)c(C(N)=O)s3)c2cc1OC | -5.52
9 | O=C(Nc1ccc(Oc2ccc3[nH]c(NC(=O)c4ccccc4)nc3c2)cc1)Nc1cc(C(F)(F)F)ccc1F | 7.18
10 | O=C1Nc2ccc(I)cc2C1=Cc1cc(Br)c(O)c(Br)c1 | 2.67
11 | C[C@@H](Oc1cc(-n2cnc3ccc(OCC4CCN(C)CC4)cc32)sc1C(N)=O)c1ccccc1Cl | 6.05
12 | CN(C)CCOc1ccc(-c2cc(-c3ccc4c(c3)CCC4=NO)c(-c3ccncc3)o2)cc1 | 0.68
13 | O=C1NC(=O)C(c2cccc(Cl)c2)=C1Nc1ccc(Cl)c(C(=O)O)c1 | 13.7
14 | NS(=O)(=O)c1ccc(N/N=C2\C(=O)Nc3ccc(C(=O)NCCCn4ccnc4)cc32)cc1 | 23.8
15 | COc1cc(Nc2ncc3c(C)nc(-c4cccc(C(F)(F)F)c4)n3n2)cc(OC)c1OC | 8.95
16 | NS(=O)(=O)c1ccc(Nc2cc(-c3ccc(O)c(F)c3)n[nH]2)cc1 | 6.94
17 | CCc1ccc(Oc2nccc(-c3c(-c4ccc(F)cc4)ncn3C3CCNCC3)n2)cc1 | 4.5

Row | SMILES | inhibition [%]
18 | CN1CCN(CCCNc2nc3ccc(Oc4ccc(NC(=O)Nc5cc(C(F)(F)F)ccc5F)cc4)cc3[nH]2)CC1 | 1.78
19 | Fc1ccc(-c2ncn(C3CCNCC3)c2-c2ccnc(Oc3ccc(F)c(F)c3)n2)cc1 | 7.49
20 | NC(=O)Cc1ccccc1Oc1nccc(-c2c(-c3ccc(F)cc3)ncn2C2CCNCC2)n1 | -2.73
21 | FC(F)(F)c1cccc(Nc2nccc(-c3cnn4nc(-c5ccccc5)ccc34)n2)c1 | 0.5
22 | COc1cccc(/C=N/Nc2ncnc3c2cnn3-c2cccc(OC)c2)c1 | 4.23
23 | CN(c1ccc(NC(=O)Nc2c(Cl)cccc2Cl)cc1)c1ccnc(Nc2cccc(CS(C)(=O)=O)c2)n1 | 19.7
24 | Cc1ccc(NC(=O)c2ccoc2)cc1-c1ccc(C(=O)NCC2CC2)cc1 | 2.95
25 | COC(=O)Nc1nc2ccc(Sc3ccc(NC(=O)Nc4cc(C(F)(F)F)ccc4F)cc3)cc2[nH]1 | -4.92
26 | COc1cc(Nc2ncc3c(C)nc(-c4cccc(Oc5ccccc5)c4)n3n2)cc(OC)c1OC | -5.12
27 | CCS(=O)(=O)c1ccc(OC)c(Nc2ncc(-c3cccc(-c4ccccc4F)c3)o2)c1 | 1.93
28 | Cc1ccc(C(=O)NC(C)C)cc1-c1ccc(C(=O)NCC2CC2)cc1 | -1.59
29 | CS(=O)(=O)CCNCc1ccc(-c2ccc3ncnc(Nc4ccc(OCc5ccccc5)c(Br)c4)c3c2)o1 | 3.08
30 | O=C(Nc1n[nH]c2cc(-c3ccccc3)ccc12)C1CC1 | 7.69
31 | COc1ccc(C2=C(N3CCc4ccccc43)C(=O)NC2=O)cc1 | 7.64
32 | NC(=O)c1cc(-c2ccc(F)cc2)cc(-c2ccncc2)c1N | 12.2
33 | COc1cc2ncn(-c3cc(OCc4cccs4)c(C(N)=O)s3)c2cc1OC | 19.9

target: Tyrosine-protein kinase JAK2 (Homo sapiens) (UniProt O60674); conditions: at 0.1 µM;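 also: mean percent inhibition of JAK2 activity, from the GSK PKIS kinase panel screen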
Sequence (O60674 whole entry): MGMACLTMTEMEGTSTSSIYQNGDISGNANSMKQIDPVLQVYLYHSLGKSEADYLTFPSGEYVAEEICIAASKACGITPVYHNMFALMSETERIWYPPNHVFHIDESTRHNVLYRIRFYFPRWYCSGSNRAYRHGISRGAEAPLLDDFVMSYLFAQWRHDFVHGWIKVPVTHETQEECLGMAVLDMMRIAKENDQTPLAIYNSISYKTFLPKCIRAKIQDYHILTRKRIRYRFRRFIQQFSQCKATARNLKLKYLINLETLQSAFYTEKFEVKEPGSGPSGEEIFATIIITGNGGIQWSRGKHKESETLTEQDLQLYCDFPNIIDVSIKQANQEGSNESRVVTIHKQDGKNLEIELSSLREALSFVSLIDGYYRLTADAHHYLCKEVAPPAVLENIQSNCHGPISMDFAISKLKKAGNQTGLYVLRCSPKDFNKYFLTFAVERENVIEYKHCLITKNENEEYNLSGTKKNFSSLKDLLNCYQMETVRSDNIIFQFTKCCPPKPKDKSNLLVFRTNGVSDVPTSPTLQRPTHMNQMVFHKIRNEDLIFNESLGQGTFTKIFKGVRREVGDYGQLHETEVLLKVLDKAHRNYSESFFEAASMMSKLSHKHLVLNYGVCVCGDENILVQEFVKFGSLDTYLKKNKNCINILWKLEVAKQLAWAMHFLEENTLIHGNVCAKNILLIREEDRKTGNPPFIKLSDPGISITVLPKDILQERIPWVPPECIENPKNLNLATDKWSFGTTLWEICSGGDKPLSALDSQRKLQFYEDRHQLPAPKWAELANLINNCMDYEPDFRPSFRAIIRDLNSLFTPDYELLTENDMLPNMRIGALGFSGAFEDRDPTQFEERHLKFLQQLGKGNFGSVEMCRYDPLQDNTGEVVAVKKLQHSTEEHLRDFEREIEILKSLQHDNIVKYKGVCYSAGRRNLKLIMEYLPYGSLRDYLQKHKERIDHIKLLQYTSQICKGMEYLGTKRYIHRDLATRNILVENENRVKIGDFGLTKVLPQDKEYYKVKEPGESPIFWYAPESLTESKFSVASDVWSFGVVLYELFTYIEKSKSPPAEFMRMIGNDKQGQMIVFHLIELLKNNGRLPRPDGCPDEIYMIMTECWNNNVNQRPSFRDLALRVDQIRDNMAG

Row | SMILES | inhibition [%]
34 | CCN(CC)Cc1ccc(Nc2nccc(-c3cnn4ncccc34)n2)cc1 | 6.24
35 | CCC(=O)Nc1ccc(C)c(-c2ccc(C(=O)NCC3CC3)cc2)c1 | 1.7
36 | COc1cc(C)c(N(C)C(=O)CN(C)C)cc1Nc1nc(Nc2cccc(F)c2C(N)=O)c2cc[nH]c2n1 | 0.96
37 | CCc1cccc(CC)c1/C=C/c1cncc(C(=O)NC)c1 | 1.99
38 | COc1ccc2cc(-c3c(-c4ccncc4)nc(-c4ccc(S(C)(=O)=O)cc4C)n3C)ccc2c1 | 1.62
39 | Cc1nnc(-c2ccc(C)c(-c3ccc(C(=O)NCc4ccc(Cl)cc4)cc3)c2)o1 | 1.06
40 | COc1cc(Nc2ncc(-c3ccccc3)o2)cc(OC)c1OC | -0.76
41 | NCc1ccc(-n2c(-c3nonc3N)nc3cnccc32)cc1 | 1.95
42 | COc1cc2ncn(-c3cc(OCCc4ccccc4)c(C(N)=O)s3)c2cc1OC | 0.93
43 | O=C(Nc1ccc(Oc2ccc3[nH]c(NC(=O)c4ccccc4)nc3c2)cc1)Nc1cc(C(F)(F)F)ccc1F | 1.51
44 | O=C1Nc2ccc(I)cc2C1=Cc1cc(Br)c(O)c(Br)c1 | 2.54
45 | C[C@@H](Oc1cc(-n2cnc3ccc(OCC4CCN(C)CC4)cc32)sc1C(N)=O)c1ccccc1Cl | 1.61
46 | CN(C)CCOc1ccc(-c2cc(-c3ccc4c(c3)CCC4=NO)c(-c3ccncc3)o2)cc1 | 0.4
47 | O=C1NC(=O)C(c2cccc(Cl)c2)=C1Nc1ccc(Cl)c(C(=O)O)c1 | 0.64
48 | NS(=O)(=O)c1ccc(N/N=C2\C(=O)Nc3ccc(C(=O)NCCCn4ccnc4)cc32)cc1 | 0.1
49 | COc1cc(Nc2ncc3c(C)nc(-c4cccc(C(F)(F)F)c4)n3n2)cc(OC)c1OC | 1.27
50 | NS(=O)(=O)c1ccc(Nc2cc(-c3ccc(O)c(F)c3)n[nH]2)cc1 | -0.13

Row | SMILES | inhibition [%]
51 | CCc1ccc(Oc2nccc(-c3c(-c4ccc(F)cc4)ncn3C3CCNCC3)n2)cc1 | 1.64
52 | CN1CCN(CCCNc2nc3ccc(Oc4ccc(NC(=O)Nc5cc(C(F)(F)F)ccc5F)cc4)cc3[nH]2)CC1 | 3.76
53 | Fc1ccc(-c2ncn(C3CCNCC3)c2-c2ccnc(Oc3ccc(F)c(F)c3)n2)cc1 | 1.1
54 | NC(=O)Cc1ccccc1Oc1nccc(-c2c(-c3ccc(F)cc3)ncn2C2CCNCC2)n1 | 0.56
55 | FC(F)(F)c1cccc(Nc2nccc(-c3cnn4nc(-c5ccccc5)ccc34)n2)c1 | -0.15
56 | COc1cccc(/C=N/Nc2ncnc3c2cnn3-c2cccc(OC)c2)c1 | 3.55
57 | CN(c1ccc(NC(=O)Nc2c(Cl)cccc2Cl)cc1)c1ccnc(Nc2cccc(CS(C)(=O)=O)c2)n1 | 2.35
58 | Cc1ccc(NC(=O)c2ccoc2)cc1-c1ccc(C(=O)NCC2CC2)cc1 | 0
59 | COC(=O)Nc1nc2ccc(Sc3ccc(NC(=O)Nc4cc(C(F)(F)F)ccc4F)cc3)cc2[nH]1 | 32.5
60 | COc1cc(Nc2ncc3c(C)nc(-c4cccc(Oc5ccccc5)c4)n3n2)cc(OC)c1OC | 0.96
61 | CCS(=O)(=O)c1ccc(OC)c(Nc2ncc(-c3cccc(-c4ccccc4F)c3)o2)c1 | 0.19
62 | Cc1ccc(C(=O)NC(C)C)cc1-c1ccc(C(=O)NCC2CC2)cc1 | -1.52
63 | CS(=O)(=O)CCNCc1ccc(-c2ccc3ncnc(Nc4ccc(OCc5ccccc5)c(Br)c4)c3c2)o1 | 1.19
64 | O=C(Nc1n[nH]c2cc(-c3ccccc3)ccc12)C1CC1 | 2.26
65 | COc1ccc(C2=C(N3CCc4ccccc43)C(=O)NC2=O)cc1 | 2.9
66 | NC(=O)c1cc(-c2ccc(F)cc2)cc(-c2ccncc2)c1N | 1.44
67 | COc1cc2ncn(-c3cc(OCc4cccs4)c(C(N)=O)s3)c2cc1OC | 1.45
